Data as given in PubChem BioAssay (EPA / NIEHS).
The source made the active and inactive calls. Rule for the calls: active = hit-call score of the fitted dose curve at least 0.9, where 1 is the maximum; inactive = score below 0.9.

How the values were obtained:
Conditions in all cases: mRNA level, 48 h; actives raise or lower the signal
[1] = read-out: DNA damage-inducible transcript 3 (DDIT3), DDIT3 (gene 1649); assay: LTEA_HepaRG_DDIT3: Life Technologies and Expression Analysis (LTEA) Assay for DNA damage-inducible transcript 3 (DDIT3) using HepaRG (AID 2283488)
Summary of the method: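 Changes in DDIT3 transcript, in either direction relative to 0.5% DMSO vehicle, were quantified by TaqMan qRT-PCR after 48 h chemical exposure of HepaRG cells at 8 concentrations, maximum 100 uM.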

[2] = read-out: Pro-epidermal growth factor (Homo sapiens) (UniProt P01133); assay: LTEA_HepaRG_EGF: Life Technologies and Expression Analysis (LTEA) Assay for Epidermal growth factor (EGF) using HepaRG (AID 2283489)
Summary of the method: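 Differentiated human HepaRG cells, plated 48 h then switched to serum-free induction medium, were exposed for 48 h to test chemicals (8-point half-log series, top 100 uM, 0.5% DMSO). EGF mRNA was quantified by qRT-PCR, normalized to ACTB, GAPDH, POLR2A.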

[3] = read-out: Ezrin (EZR), EZR (gene 7430); assay: LTEA_HepaRG_EZR: Life Technologies and Expression Analysis (LTEA) Assay for Ezrin (EZR) using HepaRG (AID 2283491)
Summary of the method: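 EZR transcript levels came from Fluidigm qRT-PCR and were normalized to three housekeeping genes after 48 h chemical exposure of HepaRG cells. Dosing used an 8-point half-log series with a 100 uM top concentration in 0.5% DMSO, tested in duplicate; both directions were fitted versus vehicle.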

[4] = read-out: Cytochrome P450 3A7 (Homo sapiens) (UniProt P24462); assay: LTEA_HepaRG_CYP3A7: Life Technologies and Expression Analysis (LTEA) Assay for CYP3A7 using HepaRG (AID 2283492)
Summary of the method: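 HepaRG cells plated 48 h, then dosed in serum-free induction medium for 48 h at 8 concentrations (top 100 uM, half-log steps, 0.5% DMSO). CYP3A7 mRNA by qRT-PCR, normalised to ACTB/GAPDH/POLR2A; bidirectional fit versus DMSO.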

CYP3A5 (gene 1577) = assay: LTEA_HepaRG_CYP3A5: Life Technologies and Expression Analysis (LTEA) Assay for CYP3A5 using HepaRG (AID 2283493)
Summary of the method: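 mRNA induction or loss of CYP3A5 assessed in HepaRG after 48 h dosing, 100 uM top concentration, duplicate wells; TaqMan qRT-PCR with ACTB, GAPDH, POLR2A normalization; 0.5% DMSO as negative control.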

[5] = read-out: Fatty Acid-Binding Protein 1 (FABP1), FABP1 (gene 2168); assay: LTEA_HepaRG_FABP1: Life Technologies and Expression Analysis (LTEA) Assay for Fatty Acid-Binding Protein 1 (FABP1) using HepaRG (AID 2283494)
Summary of the method: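 Differentiated human HepaRG cells were exposed in duplicate for 48 h in serum-free induction medium to 8-point half-log concentration series topping at 100 uM in 0.5% DMSO. FABP1 mRNA measured by TaqMan qRT-PCR, normalized to ACTB/GAPDH/POLR2A; bidirectional fit versus DMSO.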

[6] = read-out: Cytochrome P450 4A22 (Homo sapiens) (UniProt Q5TCH4); assay: LTEA_HepaRG_CYP4A22: Life Technologies and Expression Analysis (LTEA) Assay for Cytochrome P450 4A22 (CYP4A22) using HepaRG (AID 2283495)
Summary of the method: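 qRT-PCR of CYP4A22 mRNA (Fluidigm TaqMan, normalized to three housekeeping genes) after 48 h chemical exposure of HepaRG cells; 8-point half-log series, top 100 uM, 0.5% DMSO vehicle. Bidirectional curve fitting vs DMSO baseline.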

[7] = read-out: Glutathione S-Transferase (GSTA2), GSTA2 (gene 2939); assay: LTEA_HepaRG_GSTA2: Life Technologies and Expression Analysis (LTEA) Assay for Glutathione S-Transferase (GSTA2) using HepaRG (AID 2283497)
Summary of the method: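 Human HepaRG cells, plated 48 h, then exposed in serum-free induction medium for 48 h to eight half-log concentrations up to 100 uM in 0.5% DMSO, duplicate. GSTA2 mRNA by qRT-PCR, normalized to ACTB/GAPDH/POLR2A; bidirectional fit versus DMSO.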

[8] = read-out: growth arrest and DNA damage 45 (GADD45G), GADD45G (gene 10912); assay: LTEA_HepaRG_GADD45G: Life Technologies and Expression Analysis (LTEA) Assay for growth arrest and DNA damage 45 (GADD45G) using HepaRG (AID 2283499)
Summary of the method: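 Differentiated human HepaRG cells in serum-free induction medium were exposed for 48 h to 8 half-log concentrations up to 100 uM in 0.5% DMSO, in duplicate. GADD45G mRNA was measured by TaqMan qRT-PCR, normalised to ACTB, GAPDH and POLR2A, and fitted bidirectionally against DMSO.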

[9] = read-out: Glutamate-cysteine ligase regulatory (GCLM), GCLM (gene 2730); assay: LTEA_HepaRG_GCLM: Life Technologies and Expression Analysis (LTEA) Assay for Glutamate-cysteine ligase regulatory (GCLM) using HepaRG (AID 2283500)
Summary of the method: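 Human liver HepaRG cultures receive test chemicals for 48 hours at up to 100 uM in 0.5% DMSO. GCLM expression is measured by qRT-PCR and analysed for increases or decreases against vehicle.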

[10] = read-out: Glutathione S-transferase M3 (GSTM3), GSTM3 (gene 2947); assay: LTEA_HepaRG_GSTM3: Life Technologies and Expression Analysis (LTEA) Assay for Glutathione S-transferase M3 (GSTM3) using HepaRG (AID 2283501)
Summary of the method: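 Differentiated HepaRG cells in serum-free induction medium were exposed in duplicate for 48 h to 8 half-log concentrations up to 100 uM in 0.5% DMSO. GSTM3 mRNA was measured by TaqMan qRT-PCR, normalized to ACTB/GAPDH/POLR2A, and fitted bidirectionally versus DMSO.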

[11] = read-out: Heat shock 70 kDa protein 1 (HSPA1A), gene 3303; assay: LTEA_HepaRG_HSPA1A: Life Technologies and Expression Analysis (LTEA) Assay for Heat shock 70 kDa protein 1 (HSPA1A) using HepaRG (AID 2283502)
Summary of the method: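 HSPA1A induction in human HepaRG liver cells is measured after 48 h of chemical treatment (100 uM maximum, 0.5% DMSO vehicle). Expression comes from qRT-PCR normalized to endogenous controls.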

[12] = read-out: Hypoxia-inducible factor 1-alpha (Homo sapiens) (UniProt Q16665); assay: LTEA_HepaRG_HIF1A: Life Technologies and Expression Analysis (LTEA) Assay for Hypoxia-inducible factor 1 (HIF1A) Trancription factor using HepaRG (AID 2283503)
Summary of the method: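 HepaRG, 48 h exposure, 8-pt half-log series from 100 uM, 0.5% DMSO vehicle, duplicates. Readout: HIF1A transcript by qRT-PCR (Fluidigm array), housekeeping-normalised. Bidirectional curve fit vs DMSO baseline.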

[13] = read-out: 3-Hydroxy-3-Methylglutaryl-CoA Synthase 2 (HMGCS2), HMGCS2 (gene 3158); assay: LTEA_HepaRG_HMGCS2: Life Technologies and Expression Analysis (LTEA) Assay for 3-Hydroxy-3-Methylglutaryl-CoA Synthase 2 (HMGCS2) using HepaRG (AID 2283504)
Summary of the method: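 Differentiated human HepaRG cells were exposed in duplicate for 48 h in serum-free induction medium to eight concentrations (top 100 uM, half-log steps, 0.5% DMSO). HMGCS2 mRNA was quantified by TaqMan qRT-PCR, normalised to ACTB, GAPDH and POLR2A, then fitted bidirectionally against DMSO.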

HGF (gene 3082) = assay: LTEA_HepaRG_HGF: Life Technologies and Expression Analysis (LTEA) Assay for Hepatocyte Growth Facto (HGF) using HepaRG (AID 2283505)
Summary of the method: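 Differentiated human HepaRG cells in serum-free induction medium were exposed in duplicate for 48 h to eight concentrations (top 100 uM, half-log steps, 0.5% DMSO). HGF mRNA was quantified by qRT-PCR, normalized to ACTB, GAPDH and POLR2A.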

[14] = read-out: Insulin Like Growth Factor 1 (IGF1), IGF1 (gene 3479); assay: LTEA_HepaRG_IGF1: Life Technologies and Expression Analysis (LTEA) Assay for Insulin Like Growth Factor 1 (IGF1) using HepaRG (AID 2283506)
Summary of the method: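 Using human HepaRG liver cells, IGF1 transcript induction or suppression is measured 48 h after dosing across eight concentrations capped at 100 uM. Values derive from bidirectional concentration-response fitting with DMSO as baseline.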

[15] = read-out: Intercellular Adhesion Molecule 1 (ICAM1), ICAM1 (gene 3383); assay: LTEA_HepaRG_ICAM1: Life Technologies and Expression Analysis (LTEA) Assay for Intercellular Adhesion Molecule 1 (ICAM1) using HepaRG (AID 2283507)
Summary of the method: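 Differentiated HepaRG cells in serum-free induction medium were exposed in duplicate for 48 h to eight half-log concentrations up to 100 uM in 0.5% DMSO. Transcript levels were measured by qRT-PCR normalized to ACTB, GAPDH and POLR2A; bidirectional fits relative to DMSO.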

[16] = read-out: Cytochrome P450 7A1 (Homo sapiens) (UniProt P22680); assay: LTEA_HepaRG_CYP7A1: Life Technologies and Expression Analysis (LTEA) Assay for Cytochrome P450 7A1 (CYP7A1) using HepaRG (AID 2283496)
Summary of the method: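 Gene expression endpoint in human HepaRG liver cells treated for 48 h with test chemicals (up to 100 uM, 0.5% DMSO). Values come from bidirectional concentration-response fitting versus DMSO.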

[17] = read-out: Glutamate-cysteine ligase catalytic (GCLC), GCLC (gene 2729); assay: LTEA_HepaRG_GCLC: Life Technologies and Expression Analysis (LTEA) Assay for Glutamate-cysteine ligase catalytic (GCLC) using HepaRG (AID 2283498)
Summary of the method: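 Differentiated human HepaRG cells, plated 48 h then switched to serum-free induction medium, were exposed in duplicate for 48 h to 8 half-log concentrations topping at 100 uM in 0.5% DMSO. GCLC mRNA was quantified by qRT-PCR against ACTB, GAPDH and POLR2A.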

[18] = read-out: Early growth response protein 1 (EGR1) transcription factor, EGR1 (gene 1958); assay: LTEA_HepaRG_EGR1: Life Technologies and Expression Analysis (LTEA) Assay for Early growth response protein 1 (EGR1) transcription factor using HepaRG (AID 2283490)
Summary of the method: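 Differentiated human HepaRG cells in serum-free induction medium were exposed in duplicate for 48 h to eight concentrations (top 100 uM, half-log steps) in 0.5% DMSO. EGR1 mRNA was quantified by qRT-PCR, normalized to ACTB, GAPDH and POLR2A, and fitted bidirectionally versus DMSO.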

Measured: AC50

Hypoxia-inducible factor 1-alpha (Homo sapiens), sequence (Q16665 whole entry, looked up): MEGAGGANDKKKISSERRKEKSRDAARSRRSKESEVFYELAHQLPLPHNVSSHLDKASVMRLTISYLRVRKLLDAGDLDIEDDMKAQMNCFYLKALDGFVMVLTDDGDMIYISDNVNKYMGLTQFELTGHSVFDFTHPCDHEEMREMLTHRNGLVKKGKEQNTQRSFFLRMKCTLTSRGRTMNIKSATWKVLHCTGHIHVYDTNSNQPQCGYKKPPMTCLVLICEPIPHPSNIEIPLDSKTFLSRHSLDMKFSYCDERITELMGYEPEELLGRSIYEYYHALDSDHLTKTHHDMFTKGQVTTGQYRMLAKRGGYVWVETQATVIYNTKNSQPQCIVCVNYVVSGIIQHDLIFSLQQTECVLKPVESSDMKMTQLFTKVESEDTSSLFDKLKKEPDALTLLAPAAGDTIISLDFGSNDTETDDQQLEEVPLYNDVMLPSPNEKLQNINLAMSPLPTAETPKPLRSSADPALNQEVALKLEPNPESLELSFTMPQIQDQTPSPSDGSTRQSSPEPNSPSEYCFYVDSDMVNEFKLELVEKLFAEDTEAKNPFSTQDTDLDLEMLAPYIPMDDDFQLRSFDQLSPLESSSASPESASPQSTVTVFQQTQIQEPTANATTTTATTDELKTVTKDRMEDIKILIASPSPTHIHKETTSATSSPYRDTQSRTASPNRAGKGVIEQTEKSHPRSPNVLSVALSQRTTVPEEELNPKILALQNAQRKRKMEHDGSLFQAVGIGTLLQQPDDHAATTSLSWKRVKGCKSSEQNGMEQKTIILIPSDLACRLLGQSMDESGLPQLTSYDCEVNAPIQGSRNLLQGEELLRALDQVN
Cytochrome P450 3A7 (Homo sapiens), sequence (P24462 whole entry, looked up): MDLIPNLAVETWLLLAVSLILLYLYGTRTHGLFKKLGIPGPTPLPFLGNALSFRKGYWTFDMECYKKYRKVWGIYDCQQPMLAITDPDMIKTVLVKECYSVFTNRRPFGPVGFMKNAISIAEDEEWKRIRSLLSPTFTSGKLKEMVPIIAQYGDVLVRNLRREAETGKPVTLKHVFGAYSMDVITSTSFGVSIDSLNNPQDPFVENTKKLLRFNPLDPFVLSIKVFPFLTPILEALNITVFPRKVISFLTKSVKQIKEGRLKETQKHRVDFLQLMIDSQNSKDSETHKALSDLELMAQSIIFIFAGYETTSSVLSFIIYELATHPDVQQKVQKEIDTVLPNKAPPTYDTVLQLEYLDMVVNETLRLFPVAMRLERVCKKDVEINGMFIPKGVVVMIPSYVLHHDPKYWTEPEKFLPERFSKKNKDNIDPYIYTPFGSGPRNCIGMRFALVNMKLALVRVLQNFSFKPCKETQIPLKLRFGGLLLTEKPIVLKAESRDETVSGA

COc1cc(S(=O)(=O)O)c(C)cc1N=Nc1c(O)ccc2cc(S(=O)(=O)O)ccc12
not listed: [16] | [17] | [18]
inactive: all other assays above

c1cc(-c2ccncc2)ccn1
active: [4] 50 µM
not listed: HGF (gene 3082) | [17] | [18]
inactive: all other assays above

Cc1nc(C)nc(N2C[C@@H](C)N(c3ccnc([C@@H](C)O)n3)[C@@H](C)C2)n1
active: [6] 0.682 µM | [7] 25 µM | HGF (gene 3082) 15.3 µM
not listed: [4] | [18]
inactive: all other assays above

CCCCCCCCCCCCCCCCCC(=O)O
not listed: [1] | [16]
inactive: all other assays above
